PABP polyA inh: blocks human PABP binding to poly(A) RNA; fluorescence polarization; calls only at 35 µM; 290,000 compounds, 1% hits; AID 2014;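 also: calls also rest on retests at 20 µM and on dose response follow-up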
MLLE-PAM2 inh: blocks PAM2 peptide binding to the PABP1 MLLE domain | P11940 | GST-MLLE / FITC-PAM2 fluorescence polarization | inhibition, % at 20 µM | 360,000 compounds, 0.36% hits; in the data active = inhibition above about 35%, passing the limit was not always enough;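 also: plate controls were DMSO wells with GST-MLLE for no effect and wells lacking GST-MLLE protein for full effect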
eIF4H inh: inhibitors of RNA binding by human eIF4H; AID 2012; Q15056; 290,000 compounds, 0.94% hits; inhibition, % at 35 µM; eIF4H fluorescence polarization binding assay;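 also: calls also rest on retests at 20 µM and on dose response follow-up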
ABCB6 inh 2: human ABCB6 transporter inhibition | Q9NP58 | K562-ABCB6 porphyrin accumulation, flow cytometry, 1 h; stronger effect = lower value | fluorescence ratio to DMSO, % at 10 µM | 360,000 compounds, 0.19% hits;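 active = fluorescence ratio to DMSO below 75%, the collection mean minus 3 SD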;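 also: signal is porphyrin accumulated inside mitochondria; 100% equals median channel fluorescence of DMSO control wells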
PHOSPHO1 inh: inhibitors of human PHOSPHO1 phosphatase; Q8TCT1; recombinant PHOSPHO1, absorbance phosphatase assay; inhibition, % at 13.3 µM; 290,000 compounds, 1.1% hits; in the data active = inhibition above about 60%
Target sequence (Q8TCT1 whole entry, looked up): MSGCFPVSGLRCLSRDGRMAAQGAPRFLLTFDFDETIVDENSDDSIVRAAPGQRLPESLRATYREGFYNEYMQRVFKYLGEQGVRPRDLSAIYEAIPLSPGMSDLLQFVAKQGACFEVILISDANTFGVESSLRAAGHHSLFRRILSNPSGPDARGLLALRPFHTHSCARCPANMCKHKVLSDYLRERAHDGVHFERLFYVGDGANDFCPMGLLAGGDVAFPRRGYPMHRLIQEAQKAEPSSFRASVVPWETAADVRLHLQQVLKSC
AI-2 QS modul: modulators of Vibrio harveyi AI-2 quorum sensing system; Vibrio harveyi JMH597 AI-2 luminescence/OD600 ratio, 9 h; stronger effect = lower value; strain lacks LuxN and CqsS sensors; 0 = neutral-control median; activity change, % at 7.5 µM; 300,000 compounds, 0.4% hits; in the data active = activity change below about -75%, passing the limit was not always enough;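 also: luminescence divided by OD600 gain over 9 h not by final OD600 alone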
ABCB6 blocker 1: inhibitors of human ABC transporter ABCB6. shares compounds with ABCB6 inh 2. K562-ABCB6 porphyrin accumulation, flow cytometry, 1 h; stronger effect = lower value. ratio response (% of DMSO), % at 10 µM. 700 tested, under 10 active. AID 602430;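 active = repeat-averaged ratio response below 75% of DMSO, the collection mean minus 3 SD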;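 also: median porphyrin fluorescence at 575 nm with 488 nm excitation from mitochondria; lower ratio means less porphyrin signal so ABCB6 inhibition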
K562 vector FC: effect in K562 cells lacking ABCB6, counter-screen; shares compounds with ABCB6 inh 2; K562 empty-vector cells, flow cytometry fluorescence, 1 h; percent response (fluorescence), % at 100 µM; 25 tested, under 10 active;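 active = compounds whose half-maximal effective concentration is below 100 µM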
An asterisk follows results filed as active; i = inactive; x = no result shown; + = active, no number. The list is not random: actives were taken first. Their share in the collection is about 2.6%. Unless noted, no rule for the calls is given here.

SMILES	PABP polyA inh	MLLE-PAM2 inh	eIF4H inh	ABCB6 inh 2	PHOSPHO1 inh	AI-2 QS modul	ABCB6 blocker 1	others
CCc1nnc(NC(=O)c2nc(S(=O)(=O)Cc3cccc(C)c3)ncc2Cl)s1	i	29	48	108	26	-10	x	K562 vector FC=220
COc1ccc(CC(=O)O/N=C(\N)c2ccccn2)cc1OC	i	-2	-5	108	23	13	x
Cc1cc(Br)cn2c(Cc3ccccc3)c(-c3ccc(C#N)cc3)nc12	x	-5	x	106	x	x	x
CCc1nnc(NC(=O)c2nc(S(=O)(=O)Cc3ccc(C)cc3)ncc2Cl)s1	i	11	-6	101	-1	5	x	K562 vector FC=229
Cc1sc2ncnc(OCC(=O)N3CCN(S(=O)(=O)c4ccc(Cl)cc4)CC3)c2c1C	i	-14	-6	90	7	21	x
CC1=C(C(=O)N2CCCCCC2)CC(CC(=O)NCc2ccco2)C(=O)N1Cc1ccccc1 (centres undefined)	x	-6	x	98	x	x	x
CCOC(=O)N1CCN(C(=O)c2ccc(CS(=O)c3cccc(C)c3)o2)CC1 (centres undefined)	x	2	x	98	x	x	x
CCCCNc1oc(-c2ccc(OC)cc2)nc1S(=O)(=O)c1ccccc1	i	33	8	69*	17	11	99
CCOc1ccccc1NC(=O)c1nc(S(=O)(=O)Cc2cccc(C)c2)ncc1Cl	i	20	-9	41*	12	-6	x	K562 vector FC=269
NC(COCc1ccccc1)c1csc(Nc2ccc(C(=O)c3ccccc3)cc2)n1 (centres undefined)	x	5	x	92	x	x	x
CCSc1nc(C)c(C)c(=O)[nH]1	i	-19	1	72*	5	2	98
Cc1ccc([C@H]2C[C@@H](O)[C@H](n3cc(C4CC4)nn3)CN2C(=O)C2CCCCC2)cc1	x	12	x	99	x	x	x
Cc1ccc2ccccc2c1C(O)c1ncc(-c2ccc(Cl)cc2)[nH]1 (centres undefined)	x	5	x	105	x	x	x
NS(=O)(=O)c1ccc(CCNC(=O)CCCNC(=O)c2ccc(Cl)cc2)cc1	i	-11	-2	67*	-37	45	98
Cc1nnc(NC(=O)c2nc(S(=O)(=O)Cc3ccccc3C)ncc2Cl)s1	i	11	6	108	9	8	x	K562 vector FC=237
Fc1cc(Cl)cc2ccc(-c3ccccc3)nc12	x	0	x	94	x	x	x
Cc1ccc(-n2c(C(C)n3nc(C)c([N+](=O)[O-])c3C)n[nH]c2=S)cc1 (centres undefined)	i	-23	+	61*	-16	23	98
COc1ccc(-c2nnc(SCc3cccc(C#N)c3)o2)cc1	i	-2	9	97	-11	-40	x
CC(=O)c1c(N2CCCC2)nc(=S)n(-c2ccccc2)c1C	i	5	-6	101	4	7	x
CCc1nnc(NC(=O)c2nc(S(=O)(=O)Cc3ccccc3)ncc2Cl)s1	i	17	-13	84	17	-10	x	K562 vector FC=244
CC(=O)Nc1ccc(NC(=O)c2nc(S(=O)(=O)Cc3ccccc3)ncc2Cl)cc1	i	29	-9	70*	26	-8	x	K562 vector FC=280
CCc1nc2ccc(C(=O)N(C)CCN(C)C)cn2c1N(C)Cc1cc2ccccc2s1	x	14	x	93	x	x	x
COc1cccc(-c2nnc(-c3ccco3)o2)c1	i	1	2	67*	1	-6	97
O=C(c1ccco1)N1CCC(c2nc3c(nnn3Cc3c(Cl)cccc3Cl)c(=O)[nH]2)CC1	i	10	-5	97	10	6	103
CC(=O)c1cccc(NC(=O)c2ccc(-c3c(C)noc3C)c3ccoc23)c1	x	-5	x	96	x	x	x
SMILES	PABP polyA inh	MLLE-PAM2 inh	eIF4H inh	ABCB6 inh 2	PHOSPHO1 inh	AI-2 QS modul	ABCB6 blocker 1	others
COc1cccc(C(O)c2nc(-c3ccc(N(C)C)cc3)cs2)c1 (centres undefined)	x	-12	x	88	x	x	x
CCc1ccc(C(O)c2ncc(-c3ccccc3OC)[nH]2)cc1 (centres undefined)	x	-9	x	73*	x	x	98
CCO[C@H]1OC(C(=O)O)=C[C@@H](C2CC2)[C@@H]1CCCO	i	x	6	x	48	12	x
COc1ccc([C@@H]2Sc3cc(OC)ccc3N(CCN(C(C)C)C(C)C)C(=O)[C@H]2OC(C)=O)cc1	i	-15	-10	51*	-10	11	101
CC(=O)CN1C(=O)NC(c2ccccc2)(c2ccccc2)C1=O	i	2	16	46*	40	14	104
CCN(CC)S(=O)(=O)c1cccc(-n2c(O)c(C=Nc3ccccc3C(=O)O)c3ccccc3c2=O)c1	i	8	2	74*	-1	-2	83
COc1cc(C)c(CN2CCN(c3ncccn3)CC2)cc1C	x	2	x	16*	x	23	97
COC(=O)[C@@]1(Cc2ccc(F)cc2)[C@H]2c3cc(C(=O)N(C)C)n(CCc4c[nH]c5ccc(O)cc45)c3C[C@H]2CN1C(=O)c1ccccc1	x	x	x	125	x	x	x
O=c1c(-c2ccccc2)c(O)cc(-c2ccncc2)n1-c1ccc(Cl)cc1	i	6	-4	64*	-26	11	102
CCOc1ccc(-c2cc(C(=O)NCc3ccccc3)[nH]n2)c(C)c1	x	-1	x	94	x	x	x
Cc1cccc(CS(=O)(=O)c2ncc(Cl)c(C(=O)Nc3nnc(C(C)C)s3)n2)c1	x	17	x	103	1	9	x	K562 vector FC=241
Cc1ccc(CS(=O)(=O)c2ncc(Cl)c(C(=O)Nc3ccc(OC(F)F)cc3)n2)cc1	x	23	x	62*	13	16	x	K562 vector FC=310
COc1ccc([N+](=O)[O-])cc1NC(=O)C1CCCO1 (centres undefined)	i	12	-6	71*	-32	16	101
N#Cc1ccccc1NC(=O)c1ccc2c(Cl)c3c(nc2c1)CCCC3	i	6	-12	94	-23	5	x
c1ccc(Cc2nc(-c3ccccn3)no2)cc1	i	-1	-1	102	-1	-48	x
O=c1c2c3c(sc2n2cnnc2n1CCc1ccccc1)CCCC3	i	-58	-3	66*	6	21	101
O=C(NCc1cccc(F)c1)Nc1nnc([C@H]2C[C@H](O)[C@@H](CO)O2)s1	x	16	x	99	x	x	x
Fc1cccc(Cc2c(-c3ccccc3)nc3c4ccccc4ccn23)c1	x	x	x	116	x	x	x
CC(C)c1nnc(NC(=O)c2nc(S(=O)(=O)Cc3ccc(F)cc3)ncc2Cl)s1	x	27	x	80	24	-3	x	K562 vector FC=250

Compound activity from PubChem.
